Laboratory results as given in ChEMBL document CHEMBL1201862, “PubChem BioAssay data set” (2004).
In all, about 400,000 compounds went through this assay and about 2,100 (0.53%) were called active. Roughly 14% stayed inconclusive and do not appear here. The rule behind the calls is not given here. Many of the other results were omitted from the sample, so actives are more common in it than they were.

The compounds below were run against Ataxin-2 (Homo sapiens) (UniProt Q99700) (assay: qHTS for Inhibitors of ATXN expression.).
Assay type: functional

Ataxin-2 (Homo sapiens), sequence (Q99700 whole entry): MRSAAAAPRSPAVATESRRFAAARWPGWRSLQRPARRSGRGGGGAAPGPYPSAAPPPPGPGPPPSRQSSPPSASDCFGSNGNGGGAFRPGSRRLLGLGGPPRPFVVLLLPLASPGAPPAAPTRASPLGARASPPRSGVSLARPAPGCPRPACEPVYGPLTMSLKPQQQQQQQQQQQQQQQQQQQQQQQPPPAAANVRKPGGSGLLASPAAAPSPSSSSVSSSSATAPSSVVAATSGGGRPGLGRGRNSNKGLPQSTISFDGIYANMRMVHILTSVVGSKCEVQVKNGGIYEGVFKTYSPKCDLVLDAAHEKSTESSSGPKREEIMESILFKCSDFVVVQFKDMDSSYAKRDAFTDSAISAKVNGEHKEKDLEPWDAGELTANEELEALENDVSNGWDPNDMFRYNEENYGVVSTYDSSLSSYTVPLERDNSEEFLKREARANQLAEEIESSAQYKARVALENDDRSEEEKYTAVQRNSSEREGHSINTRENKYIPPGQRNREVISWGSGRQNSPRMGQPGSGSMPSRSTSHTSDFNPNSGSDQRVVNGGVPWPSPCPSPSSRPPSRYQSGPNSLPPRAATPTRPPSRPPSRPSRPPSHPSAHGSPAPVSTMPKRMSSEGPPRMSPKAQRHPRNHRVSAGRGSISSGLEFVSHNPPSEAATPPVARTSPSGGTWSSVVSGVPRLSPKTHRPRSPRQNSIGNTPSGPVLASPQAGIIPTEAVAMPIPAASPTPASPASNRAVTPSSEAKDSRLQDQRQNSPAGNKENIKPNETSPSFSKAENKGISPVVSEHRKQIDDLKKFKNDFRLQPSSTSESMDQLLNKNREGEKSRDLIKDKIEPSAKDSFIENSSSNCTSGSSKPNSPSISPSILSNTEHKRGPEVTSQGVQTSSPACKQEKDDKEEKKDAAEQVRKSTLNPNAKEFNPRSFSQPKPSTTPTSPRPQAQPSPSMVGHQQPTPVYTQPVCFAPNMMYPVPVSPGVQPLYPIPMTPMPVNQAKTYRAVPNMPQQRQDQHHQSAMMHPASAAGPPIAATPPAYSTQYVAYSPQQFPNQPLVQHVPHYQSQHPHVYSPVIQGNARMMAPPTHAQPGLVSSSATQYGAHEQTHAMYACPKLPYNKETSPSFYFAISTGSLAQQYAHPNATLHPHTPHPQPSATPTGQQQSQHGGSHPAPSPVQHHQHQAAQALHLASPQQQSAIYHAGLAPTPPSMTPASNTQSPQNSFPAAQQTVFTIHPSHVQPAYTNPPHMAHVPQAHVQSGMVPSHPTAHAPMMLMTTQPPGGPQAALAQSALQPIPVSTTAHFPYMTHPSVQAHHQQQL

`COc1ccc(S(=O)(=O)N(C)C)cc1NC(=O)CCNC(=O)c1ccco1` was tested. Which Potency did it give?
Its Potency is “inactive”.

`O=S(=O)(c1ccc(F)cc1)N1CCc2ccccc2C1` was tested. Which Potency did it give?
Its Potency is “inactive”.

How did the Potency turn out when `CCOc1ccc(CNC(=O)Nc2ccccc2)cc1` was run?
The Potency was “inactive”.

`COc1ccccc1N1CCN(c2nc(CNC(=O)C3CC34CCCC4)nc3ccccc23)CC1` (stereo not drawn) was tested. Which Potency did it give?
Its Potency is 35.5 µM (active).

`COc1ccc(NC(=O)c2sc3nc(C)c(C(=O)Nc4ccc(C)cc4C)c(-c4ccccc4Cl)c3c2N)cc1` was tested. Which Potency did it give?
Its Potency is “inactive”.

For `CC(NCC(O)COCCC12CC3CC(CC(C3)C1)C2)c1ccccc1` (stereo not drawn), which Potency is on record?
The Potency was 39.8 µM (active).

`O=C(c1cccs1)N1CCN(C(=O)c2cccs2)C1=S` was tested. Which Potency did it give?
The Potency was 39.8 µM (active).

How did the Potency turn out when `O=C(N/N=C/c1cc(Br)c(O)c(Br)c1)c1cc2c(ccc3ccccc32)o1` was run?
The Potency was “inactive”.

For `CSc1nn(Cc2ccc(Br)cc2)c(N(C(C)=O)C(C)=O)c1S(=O)(=O)c1ccccc1`, which Potency is on record?
The Potency was 28.2 µM (active).

How did the Potency turn out when `CCOc1ccc(Cl)cc1S(=O)(=O)N1CCC(C(=O)NC2CC2)CC1` was run?
Its Potency is “inactive”.

With `COc1ccc(-c2nc(CSCC(=O)N3CCN(c4ccccc4F)CC3)c(C)o2)cc1` as the compound, how does the Potency read?
Its Potency is 31.6 µM (active).

With `Cc1onc(-c2c(Cl)cccc2Cl)c1NC(=O)NNc1ccccn1` as the compound, how does the Potency read?
The Potency was “inactive”.

`C=CCn1c(N)c(C(=O)OCCC)c2nc3ccccc3nc21` was tested. Which Potency did it give?
The Potency was “inactive”.

With `Cc1onc(C(=O)NC2CCCCC2)c1[N+](=O)[O-]` as the compound, how does the Potency read?
The Potency was “inactive”.

Which Potency does the source give for `CC(=O)c1ccc(N2C(=O)[C@@H]3[C@H](C2=O)[C@H]2c4ccccc4C=NN2[C@@H]3C(C)=O)cc1` here?
The Potency was “inactive”.

How did the Potency turn out when `COc1ccc(-c2cc3ccc(OC(C)C(=O)O)cc3oc2=O)cc1` (stereo not drawn) was run?
The Potency was “inactive”.

`Cc1ccc(C(=O)OCC(=O)NCCc2ccc(F)cc2)cc1S(=O)(=O)N1CCOCC1` was tested. Which Potency did it give?
The Potency was “inactive”.

`CCC(CC)c1nnc(NC(=O)CSCc2c(C)noc2C)s1` was tested. Which Potency did it give?
Its Potency is “inactive”.

For `O=c1cc(-c2ccccc2)c2c(O)cc(O)cc2o1`, which Potency is on record?
Its Potency is “inactive”.

For `O=C(NCc1ccc2c(c1)OCO2)c1nc(Cn2ccc([N+](=O)[O-])n2)no1`, which Potency is on record?
The Potency was “inactive”.

Which Potency does the source give for `COc1ccc2cc(CNCCOCCOCCNCc3ccc4cc(OC)ccc4c3)ccc2c1` here?
Its Potency is 29.9 µM (active).

Which Potency does the source give for `CCOC(=O)c1c(C)n(O)c2ccc(Cl)cc2c1=O` here?
The Potency was “inactive”.

With `O=C(CN1CCN(Cc2ccccc2)CC1)Nc1ccc2c(c1)CCC2` as the compound, how does the Potency read?
The Potency was “inactive”.

For `COc1ccc(-c2c(C#N)c(N)nc3sc(C(=O)c4ccccc4)c(N)c23)cc1`, which Potency is on record?
The Potency was “inactive”.

`Cc1ccc(S(=O)(=O)N(C)C)cc1-n1c(SCC(=O)N(C)C)nc2ccccc2c1=O` was tested. Which Potency did it give?
The Potency was “inactive”.

Which Potency does the source give for `COC(=O)N/N=C/c1cccc(OC(=O)c2ccc3c(c2)OCO3)c1` here?
Its Potency is “inactive”.

With `O=C(Oc1ccc2c(-c3ccccc3)cc(=O)oc2c1)C1CCCCC1` as the compound, how does the Potency read?
The Potency was “inactive”.

`CC(C)C[C@@H](COCc1ccc(Cl)cc1)N1CCN(C(=O)c2ccc(C(F)(F)F)cc2)CCC1=O` was tested. Which Potency did it give?
The Potency was 31.6 µM (active).
